# Source: the supplement of paper PMC13380429
# Test system: Vero E6 infected with SARS-CoV-2
# Assay: morphology score (similarity to uninfected cells); higher = more like uninfected cells
# Conditions: 24 h
row,SMILES,morphology score
1,O=c1c(O)c(-c2ccc(O)c(O)c2)oc2cc(O)ccc12 [fisetin] (10 µM),0.115
2,CCCCNc1nc(N)c2[nH]c(=O)n(Cc3ccc(OCCN(C)C)nc3)c2n1 (10 µM),0.0113
3,O=C(c1ccc(Cl)cc1)N(Cc1ccccc1)C1CCCCC1 (10 µM),-0.00245
4,CNCCN(C)Cc1c[nH]nc1-c1ccc(O[C@H]2C[C@H](OCCC3CCOCC3)C2)cc1 (10 µM),-0.0509
5,CCCc1nn(C)c2c(=O)[nH]c(-c3cc(S(=O)(=O)N4CCN(C)CC4)ccc3OCC)nc12 [sildenafil] (10 µM),0.056
6,Cc1oc(=O)oc1CN1CCN(c2cc3c(cc2F)c(=O)c(C(=O)O)c2n3C(C)S2)CC1 (centres undefined) [prulifloxacin] (10 µM),0.197
7,Cc1cccc(C(=O)NCN2CCN(c3ccccc3C#N)CC2)c1 (10 µM),0.161
8,CNCCc1ccc(O)c(O)c1 [deoxyepinephrine] (10 µM),0.0423
9,COc1cccc(N2CCN(C3=Nc4c(F)cccc4[C@H](CC(=O)O)N3c3cc(C(F)(F)F)ccc3OC)CC2)c1 [letermovir] (10 µM),-0.0548

# Test system: Vero E6 infected with SARS-CoV-2
# Assay: SARS-CoV-2 infection rate relative to infected DMSO; higher = more infection, active = 60 or less
# Conditions: 24 h
row,SMILES,SARS-CoV-2 infection rate
1,Cc1cc(OCc2nnc(SC3CCCC3)n2-c2cccnc2)ccc1-c1ccc(S(C)(=O)=O)cc1 (0.833333 µM),100% (inactive)
2,COc1ccc(Cl)cc1[C@]1(F)C(=O)Nc2cc(C(F)(F)F)ccc21 [flindokalner] (10 µM),99.5% (inactive)
3,COC(=O)[C@@H]1[C@H]2C[C@H]3c4[nH]c5ccccc5c4CCN3C[C@@H]2CC[C@@H]1O [yohimbine] (10 µM),109% (inactive)
4,c1ccc2nc(C3=NCCN3)ccc2c1 (10 µM),93% (inactive)
5,COc1ccc(-n2nc(CCC(=O)N(C)O)cc2-c2ccc(Cl)cc2)cc1 [tepoxalin] (0.833333 µM),104% (inactive)
6,CCCCCCCCCCCCCC(=O)[O-].CCCCCCCCCCCCCC(=O)[O-].N[C@@H]1CCCC[C@H]1N.[Pt+2] [miriplatin] (10 µM),114% (inactive)
7,C/C=C1/[C@H](O[C@@H]2O[C@H](CO)[C@@H](O)[C@H](O)[C@H]2O)OC=C(C(=O)OC)[C@H]1CC(=O)OCCc1ccc(O)c(O)c1 [oleuropein] (10 µM),112% (inactive)
8,CN(C)CCCCSC(=N)N (10 µM),100% (inactive)
9,Cc1ccc(C(=O)Cn2c3c(sc2=N)CCCC3)cc1 [pifithrin-alpha] (10 µM),108% (inactive)
10,NS(=O)(=O)c1ccc(-n2nc(C(F)(F)F)cc2-c2ccc(Cl)cc2)cc1 (10 µM),106% (inactive)
11,CN1CC[C@@H](NC(=O)Nc2ccc(C#N)cc2)C[C@@H]1c1nc2ccccc2[nH]1 [glasdegib] (10 µM),100% (inactive)
12,CC1(C)[C@H](C(=O)O)N2C(=O)C[C@H]2S1(=O)=O [sulbactam] (10 µM),113% (inactive)
13,NC1(Cc2ccc(Cl)cc2)CCN(c2ncnc3[nH]ccc23)CC1 (0.833333 µM),99.5% (inactive)
14,CC(=O)N[C@H](Cc1ccc2ccccc2c1)C(=O)N[C@H](Cc1ccc(Cl)cc1)C(=O)N[C@H](Cc1cccnc1)C(=O)N[C@@H](CO)C(=O)N[C@@H](Cc1ccc(O)cc1)C(=O)N[C@H](CCCNC(N)=O)C(=O)N[C@@H](CC(C)C)C(=O)N[C@@H](CCCNC(=N)N)C(=O)N1CCC[C@H]1C(=O)N[C@H](C)C(N)=O [cetrorelix] (10 µM),79.5% (inactive)
15,O=c1[nH]c2ccccc2c(=O)n1CCCN1CCN(c2ccccc2)CC1 [pelanserin] (10 µM),104% (inactive)
16,COC(=O)Nc1nc2cc(SC(C)C)ccc2[nH]1 [methiazole] (0.833333 µM),120% (inactive)
17,CCCc1c2oc(C(=O)O)cc(=O)c2cc2c(=O)cc(C(=O)O)n(CC)c12 [nedocromil] (10 µM),110% (inactive)
18,Nc1ccc(S(=O)(=O)Nc2ccnn2-c2ccccc2)cc1 [sulfaphenazole] (10 µM),99.5% (inactive)
19,O=C(O[C@H]1[C@H](OC(=O)c2cccnc2)[C@@H](OC(=O)c2cccnc2)[C@H](OC(=O)c2cccnc2)[C@@H](OC(=O)c2cccnc2)[C@H]1OC(=O)c1cccnc1)c1cccnc1 [inositol-hexanicotinate] (10 µM),109% (inactive)
20,CCNCc1cc(C(C)(C)C)c(O)c(C(C)(C)C)c1 (10 µM),99% (inactive)
